In PMC10726135, “HNF4α isoforms regulate the circadian balance between carbohydrate and lipid metabolism in the liver”:
Over roughly 18,000 sequences, “log2 normalized intensity” has its median near 0.36; the highest 2% begin near 7.3. Only a selection was taken, and the highest values are over-represented in it overall.

What follows are sequences tested against T1, HNF4alpha8 (COS-7 nuclear extract) (Homo sapiens, UniProt P41235-5 1-452) (assay: protein-binding microarray; COS-7 nuclear extract on double-stranded Agilent 4x180k PBM; binding buffer, salt, pH and temperature not given in the material; high values mean tight binding). Settings: chain copies: 2; label: 3' end of strand 1 on the slide; dsDNA, one strand shown.
T1 sequence: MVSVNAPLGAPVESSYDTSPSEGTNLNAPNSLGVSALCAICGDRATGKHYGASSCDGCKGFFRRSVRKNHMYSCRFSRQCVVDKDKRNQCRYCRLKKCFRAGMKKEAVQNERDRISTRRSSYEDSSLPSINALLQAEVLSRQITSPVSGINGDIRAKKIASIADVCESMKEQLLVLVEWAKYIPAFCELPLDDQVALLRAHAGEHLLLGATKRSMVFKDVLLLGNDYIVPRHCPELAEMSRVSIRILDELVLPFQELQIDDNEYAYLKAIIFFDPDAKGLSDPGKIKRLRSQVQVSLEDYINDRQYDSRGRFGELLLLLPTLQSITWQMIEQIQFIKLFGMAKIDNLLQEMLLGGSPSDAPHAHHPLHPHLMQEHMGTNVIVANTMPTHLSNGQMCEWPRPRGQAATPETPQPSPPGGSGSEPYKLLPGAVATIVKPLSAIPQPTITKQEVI
How it was run: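 Double-stranded oligonucleotides of ~60 nt, representing ~44,000 test sequences in quadruplicate, made up a custom Agilent SurePrint G3 4x180k array. Nuclear extracts from COS-7 cells transiently transfected by CaPO4 with a human HNF4α isoform expression vector were applied, and bound HNF4α was imaged at 2-µm resolution on an Agilent G2565CA scanner. Binding signal refers to the background-corrected, normalized gProcessedSignal output of Agilent software.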

Sequence | binding signal [log2 normalized intensity]
AAACATCAAGGAAGAGAACTCCCTATCCCCGCCTAGGGAGATTAGAGTATCGGTCGA | 1.36
GAATTCCATCCCAGGTCCACAGTGCACATTGCCTAGGGAGATTAGAGTATCGGTCGA | 2.26
CAGCTGTCGTGTGAATAGCACTGACCAGCTGCCTAGGGAGATTAGAGTATCGGTCGA | 0.27
GATAGATATGTTGAAGTGACTAAATGAGAAGCCTAGGGAGATTAGAGTATCGGTCGA | -0.611
TTCCTGAAGATCGCAGACTTTGGACTCTGCGCCTAGGGAGATTAGAGTATCGGTCGA | 8.57
TAGGGAAAATAGTGACCCTGTCTCTCAGTCGCCTAGGGAGATTAGAGTATCGGTCGA | 1.62
CTGGGGCCACCCTCCTCTCTGGGTCAAAGGGCCTAGGGAGATTAGAGTATCGGTCGA | 5.36
TAATTGCCCTTTGCCCTTTGCCCAACCCTCGCCTAGGGAGATTAGAGTATCGGTCGA | 7.74
GAGACAACTGCAACAGGAGGACCTCTGGATGCCTAGGGAGATTAGAGTATCGGTCGA | -0.854
CAGAGGACAGGTTTCCTGAGTTACAGATAAGCCTAGGGAGATTAGAGTATCGGTCGA | -0.778
CCTCTTGCGTGTTATCTATGGAACATGGACGCCTAGGGAGATTAGAGTATCGGTCGA | 2.5
TCTTTCAAGATAACAAGGCAAACTTTATCAGCCTAGGGAGATTAGAGTATCGGTCGA | -0.554
AGTCCTGACCTTGGACTCTGCCCTTGGCCTGCCTAGGGAGATTAGAGTATCGGTCGA | 6.67
TGCAGTTTCCCTATTCTCAGTGATATAAAAGCCTAGGGAGATTAGAGTATCGGTCGA | 0.942
TAGATAAGAGCTGAGGAAGTGCTGACCTTTGCCTAGGGAGATTAGAGTATCGGTCGA | 6.57
TGTTAGCAGAAACCATCTGGCTTGGCCCCCGCCTAGGGAGATTAGAGTATCGGTCGA | 4.14
TTTTGAATGACAGTGTCAGGACCTTGCTCCGCCTAGGGAGATTAGAGTATCGGTCGA | 2.73
GGACTTTGGTCTCATGGGCCTAAACATTCCGCCTAGGGAGATTAGAGTATCGGTCGA | 5.24
CCTGCAAGGACAAAGGTCATGTTTTCAAACGCCTAGGGAGATTAGAGTATCGGTCGA | 6.34
CCTTTGGACTGTGACCCCACCTCTCAGACAGCCTAGGGAGATTAGAGTATCGGTCGA | 5.4
TCCTAGACCTTTGACCTTTATACCTGTACGGCCTAGGGAGATTAGAGTATCGGTCGA | 6.76
TCTTCCTAGGCAATCCCATGACCTTTGTACGCCTAGGGAGATTAGAGTATCGGTCGA | 9.08

Sequence | binding signal [log2 normalized intensity]
TGACCTGGTACTATGACCTTTCACCTTTTAGCCTAGGGAGATTAGAGTATCGGTCGA | 7.78
TGGTGCTATCTTTGCTCACTGTAACCTTTGGCCTAGGGAGATTAGAGTATCGGTCGA | 4.34
TTAGGGGTTAGGGTTAGGGTTAGGGTTACGGCCTAGGGAGATTAGAGTATCGGTCGA | 1.17
GTGCTATCTCAGCTCACTGTAACCTTTGCCGCCTAGGGAGATTAGAGTATCGGTCGA | 4.68
CTTTGTAGCACTTTGGACCTCCACTTTGGAGCCTAGGGAGATTAGAGTATCGGTCGA | 3.36
TTGTTTACTCATGTGGTCCTAAGACTAACCGCCTAGGGAGATTAGAGTATCGGTCGA | 0.432
GTGGCTACCTGTGCAGATATTTAACCTTTGGCCTAGGGAGATTAGAGTATCGGTCGA | 4.61
CCTTGATGTGTATTTGTAGCTTCAAACCAGGCCTAGGGAGATTAGAGTATCGGTCGA | 1.52
CTAAGCAGGCACATTCCAGGACCTTTGCTCGCCTAGGGAGATTAGAGTATCGGTCGA | 4.83
TAATCAGAGCAGGAATTCTGATCTTTGACCGCCTAGGGAGATTAGAGTATCGGTCGA | 7.96
GCCTAAGCAGGGCTAGACTTTAACCCCCTTGCCTAGGGAGATTAGAGTATCGGTCGA | 6.24
TATTTGGATAATGTGCCCTTTGTACCTGGGGCCTAGGGAGATTAGAGTATCGGTCGA | 7.72
TCGAATGGTATGCTAGAGTACTTGGACTTTGCCTAGGGAGATTAGAGTATCGGTCGA | 7.5
CACAGAGCAAAGGTCATGCATAGAAGTATGGCCTAGGGAGATTAGAGTATCGGTCGA | 4.43
CACTCTGGTGCCCTCTGAGTGTTTGACCTTGCCTAGGGAGATTAGAGTATCGGTCGA | 5.61
TGGACTTTGGAATTAAGGAGATTTGGCTTTGCCTAGGGAGATTAGAGTATCGGTCGA | 5.99
CTGAGAAGATGAAAGACGAAAGGGACTTTGGCCTAGGGAGATTAGAGTATCGGTCGA | 2.82
TTACATGCCTTATCTGGTTCAAAGGTCATTGCCTAGGGAGATTAGAGTATCGGTCGA | 8.2
CCCCTTCTGTTTCCAGAAATCTGACCTCTGGCCTAGGGAGATTAGAGTATCGGTCGA | 5.06
CCTCCTGCTTAGCGGCCTTCCCCTTTTTCTGCCTAGGGAGATTAGAGTATCGGTCGA | 1.99
CCCCACCCGCGGTCCGTCCCTCCTGGTCGAGCCTAGGGAGATTAGAGTATCGGTCGA | 3.57
TGAACTTTGAACACCTCTTCTTTCTTCTCTGCCTAGGGAGATTAGAGTATCGGTCGA | 4.71

Sequence | binding signal [log2 normalized intensity]
TCAAAGTCCAAATAGCGCTAACTCTATATCGCCTAGGGAGATTAGAGTATCGGTCGA | 0.779
TTGAAAGTTTGGTGGACTTTGGCCGTGAAGGCCTAGGGAGATTAGAGTATCGGTCGA | 7.64
CAAGGAAAGATAAATAGTGACAAATTGTATGCCTAGGGAGATTAGAGTATCGGTCGA | -0.0347
CTCATTCCTATTCGGTGCTGACCTTTGTTCGCCTAGGGAGATTAGAGTATCGGTCGA | 8.62
GCAAGGAATTCAACCCTTGTCACTTTCCCTGCCTAGGGAGATTAGAGTATCGGTCGA | 1.82
TTTTTGGCCTTTACCCCTTGAGTTTGAACTGCCTAGGGAGATTAGAGTATCGGTCGA | 4.12
TTCACAGAGCAAGGGTCCAGATTAGAGCACGCCTAGGGAGATTAGAGTATCGGTCGA | 2.52
CTCCAGGGCACTGCCCTTTGGAACCTGCCCGCCTAGGGAGATTAGAGTATCGGTCGA | 6.57
ACTGAATGTGACCTTTTGGACCACAGAGTGGCCTAGGGAGATTAGAGTATCGGTCGA | 5.97
TTTGGGGGTTGGTATTACAAAGCAATCTACGCCTAGGGAGATTAGAGTATCGGTCGA | 0.18
ATACCCATTCACATGACCTTTGTCCGTTCCGCCTAGGGAGATTAGAGTATCGGTCGA | 7.49
CTTTGACACAGGCGACCTTCGCTCGGCTCGGCCTAGGGAGATTAGAGTATCGGTCGA | 4.27
TGTCCCTCCTGACCTTTGGACTTGATAGAGGCCTAGGGAGATTAGAGTATCGGTCGA | 9.7
AGCAGATGGCCAGCCTTTGGACTTTGAACTGCCTAGGGAGATTAGAGTATCGGTCGA | 11.2
GAGAGGCTTATGCATGGGAGATCTTCAGTAGCCTAGGGAGATTAGAGTATCGGTCGA | -0.357
GCTGATGCAGAGGGTGCAAAGTTTTTAAAGGCCTAGGGAGATTAGAGTATCGGTCGA | 1.28
ATCTCTAAGCTACTGAAAATGACCTTTGTTGCCTAGGGAGATTAGAGTATCGGTCGA | 6.73
CCCTTTGACCTCTGCTTCCTGCTACAGAGCGCCTAGGGAGATTAGAGTATCGGTCGA | 2.76
TTCGGTGCTGACCTTTGTTCACATTTGTGCGCCTAGGGAGATTAGAGTATCGGTCGA | 5.96
CAAGAATGCAAAGCCCTGGCTGACCTTTAGGCCTAGGGAGATTAGAGTATCGGTCGA | 5.88
TTGCCATGACCTTTGAAGCCCAGAACACTCGCCTAGGGAGATTAGAGTATCGGTCGA | 4.51
CTGAGGTTAAAGTCCACATTCTTTAGCATAGCCTAGGGAGATTAGAGTATCGGTCGA | 6.12

Sequence | binding signal [log2 normalized intensity]
CCTGATGACAACTGAATGTGACCTTTTGGAGCCTAGGGAGATTAGAGTATCGGTCGA | 6.26
GGTTGTCAGACTGGTGTAGTGGGGAGGGCAGCCTAGGGAGATTAGAGTATCGGTCGA | 1.35
CTGGACTATGCCTTGAACTTTAAGGCACCTGCCTAGGGAGATTAGAGTATCGGTCGA | 1.67
AAGCAAACAAAACACGGACTTTGAAGCTCCGCCTAGGGAGATTAGAGTATCGGTCGA | 3
GTAATGACATGCAGTATGGGGACTTTGGACGCCTAGGGAGATTAGAGTATCGGTCGA | 7.1
TTCCCTAAGATTCTGGTCAAAGGTCAATGAGCCTAGGGAGATTAGAGTATCGGTCGA | 8.22
TCACAAAGGGCTGAGGTTAAAGTCCACATTGCCTAGGGAGATTAGAGTATCGGTCGA | 8.03
ATTGTGATTCCTGTGATACCTTCTTTGCCTGCCTAGGGAGATTAGAGTATCGGTCGA | 0.781
GACATGCAGTATGGGGACTTTGGACTCCTGGCCTAGGGAGATTAGAGTATCGGTCGA | 8.41
TTATCATTACTTCTCAACTGATATGGCTCTGCCTAGGGAGATTAGAGTATCGGTCGA | 0.393
TGTCTACCCTTTTGCCCTTTGAGCTTCTGTGCCTAGGGAGATTAGAGTATCGGTCGA | 5.93
GACCAGTCTGCCTGACTCCAGAGTCCAAACGCCTAGGGAGATTAGAGTATCGGTCGA | 4.23
TGCCCTTGACTTTTTGTGGGGGCAGATGTTGCCTAGGGAGATTAGAGTATCGGTCGA | 2.31
TGGCTGGGCCCTGACCTCAAGTGACCTTTGGCCTAGGGAGATTAGAGTATCGGTCGA | 7.77
TCCTTTTATCTTACATGCCTTATCTGGTTCGCCTAGGGAGATTAGAGTATCGGTCGA | 1.64
ATTCCCCGACTCCTGGGTGTGAGATAAGGCGCCTAGGGAGATTAGAGTATCGGTCGA | 0.0557
GTACTTAAAAATGCCTTTCATCTTTGAGAAGCCTAGGGAGATTAGAGTATCGGTCGA | 0.583
ACCATTAACCCTACAGTCCTGCCACATCCCGCCTAGGGAGATTAGAGTATCGGTCGA | -0.385
TTAGCTATCAGTGTTGACCTCTGGACCTCAGCCTAGGGAGATTAGAGTATCGGTCGA | 7.79
GCTTGGCAAACATTTCACTTTGCTCCCTCCGCCTAGGGAGATTAGAGTATCGGTCGA | 2.18
